Source: PubChem BioAssay AID1347076 (National Center for Advancing Translational Sciences (NCATS), 2019)
About 13,000 (3.2%) of roughly 400,000 compounds were called active. Not shown: some 18% with an inconclusive outcome. The list comes from a sample in which actives are over-represented; it also holds similar structures and randomly drawn compounds. A number with no mark means an inactive call. Calls come from the whole dose curve; as a rule, active = well fitted cell-killing curve with a large enough effect; inconclusive = small, poorly fitted or top-dose-only effect, or effect the other way; inactive = flat fitted curve, though single readings scatter.

assay: qHTS assay for MDR1-selective chemotherapeutics: Primary screen using the drug-selected MDR subline cells KB-V1; settings: KB-V1 MDR cells viability, CellTiter-Glo, 72 h; series mostly up to 46.1 µM; activity change, negative = cytotoxicity: at the top concentration; note: nearly all actives have a fitted effect of over 60% in size
Method in brief: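 Cells of the MDR subline KB-V1 are plated, dosed with compound at multiple concentrations, and incubated 72 h at 37 degrees C; CellTiter-Glo is then added and luminescence read after 10 min.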
% is set by controls: 0 for no effect and ±100 for the full control effect; potency is the fitted concentration of half-maximal effect.

Structure (SMILES)	activity change, negative = cytotoxicity [%]	Potency
Cc1ccc(C)c(N2CCN(C(=O)CN3C(=O)COc4ccc(S(=O)(=O)N5CCCCCC5)cc43)CC2)c1	-1.22	–
CCOC(=O)c1c(C)[nH]c(C)c1C(=O)COC(=O)/C=C/c1cccc([N+](=O)[O-])c1	7.85	–
COc1ccc(OC)c(Cc2cnc3nc(N)nc(N)c3c2C)c1	–	10.3 µM (active)
Cc1ccc(C)c(NC(=S)NNC(=S)Nc2ccc(C(C)C)cc2)c1	-25.9	–
O=C(CC1CCCCC1)NCc1ccccc1	-3.84	–
O=C(NCC1CCCO1)c1ccc2ccccc2n1 (stereo unspecified)	20.7	–
CCC(C(=O)Nc1c(C)cccc1C)n1c(-c2cc(C)cs2)nc2ccccc21 (stereo unspecified)	-20.7	–
Cc1cc(C(=O)N2CCCC2(C)C(=O)O)c(C)o1 (stereo unspecified)	2.01	–
CC1=C(C(=O)N2CCOCC2)CC(CC(=O)NCc2ccco2)C(=O)N1Cc1ccc(F)cc1 (stereo unspecified)	-14.3	–
Cc1ccc(S(=O)(=O)NCCC(=O)NCc2ccc(Cl)cc2)cc1C	9.48	–
CCOC(=O)c1c(C)oc2nc(C)nc(Nc3ccc(CC)cc3)c12	2.93	–
COc1ccccc1CC(=O)Nc1ccc(F)cc1F	0.422	–
O=C(NCCc1ccc(Cl)cc1)c1cccc(N2CCCC2=O)c1	-5.68	–
COC(=O)Cc1ccc(OC2(C)CCN(Cc3ccc4c(c3)OCCO4)C2)cc1 (stereo unspecified)	0.961	–
Cc1ccc(N(Cc2ccc(C(=O)Nc3ccccc3C(=O)NCc3ccco3)cc2)S(C)(=O)=O)cc1C	–	2.06 µM (active)
Cc1nc2ccc(S(=O)(=O)N(CC(=O)Nc3ccc(F)cc3)Cc3ccccc3)cc2s1	6.91	–
O=C(NC1CCCCC1)C(c1cc2ccccc2o1)n1c(=O)c(-c2ccco2)nc2ccccc21 (stereo unspecified)	0.699	–
Cc1nnc(SC(C)C(=O)c2c[nH]c3ccccc23)n1C1CC1 (stereo unspecified)	12.2	–
Oc1c(CN2CCCC2)cc(COCc2ccccc2)c2cccnc12	–	20.6 µM (active)
Cc1ccc(C)c2[nH]c(=O)c(CCNC(=O)c3cccs3)cc12	-0.813	–
O=C(Cc1cccs1)N1CCCC(c2nc(-c3ccc(S(=O)(=O)N4CCCC4)cc3)no2)C1 (stereo unspecified)	–	20.6 µM (active)
CCc1nc2ccc(C(=O)NCCNC(C)=O)cn2c1N(CC)Cc1cccc(Br)c1	5.36	–
O=C(C1CCCO1)N1CCN(C(=O)C23CC4CC(CC(C4)C2)C3)CC1 (stereo unspecified)	18.8	–
COc1cccc(CNC(=O)CN2C(=O)NC(Cc3ccccc3)(c3ccccc3)C2=O)c1 (stereo unspecified)	-1.58	–

Structure (SMILES)	activity change, negative = cytotoxicity [%]	Potency
COC(=O)c1ccc2nc(-c3ccc(OC)c(OC)c3)c(Cc3ccccc3)n2c1	-3.03	–
CC(=O)Nc1nonc1-c1nc2ccccc2n1Cc1ccccn1	-6.93	–
O=S1(=O)CC(N2CCN(Cc3ccccc3F)CC2)CN1Cc1cn(Cc2ccccc2)nn1 (stereo unspecified)	3.29	–
Cc1ccc(-c2nc(-c3cccnc3)sc2CC(=O)Nc2ccc(C)c(Cl)c2)cc1	–	8.2 µM (active)
CCNC(=O)C1(C)CCN(C(=O)c2ccccc2)C1 (stereo unspecified)	1.66	–
CN(C)CCNC(=O)c1cccc(-c2cnc3c(NC=O)cc(-c4cccc(C(F)(F)F)c4)cn23)c1	–	14.6 µM (active)
O=C(OC/C=C/CSc1nnc(-c2cccc3ccccc23)o1)c1ccc(F)cc1	-4.97	–
COc1cccc(Nc2nc(N)c([N+](=O)[O-])c(NCc3ccco3)n2)c1	-1.12	–
CC1CCCN(CCOCCOc2ccccc2-c2ccccc2)C1 (stereo unspecified)	–	20.6 µM (active)
CC(C)c1cc(C(=O)N(C)C2CCCN(Cc3ccccc3F)C2)n(C)n1 (stereo unspecified)	-13.9	–
O=C(c1ccc(S(=O)(=O)c2ccccc2)cc1)N1CCCCCC1	1.57	–
CN(C)c1ccc(/C=C2\C=Cc3ccccc32)cc1Br	0.234	–
Cc1cccc2cc(CN(Cc3nnnn3Cc3ccccc3)C3CCCC3)c(=O)[nH]c12	–	20.6 µM (active)
Nc1cccc(CCc2nc3ccccc3[nH]2)c1	-4.21	–
Cc1ccc(NC(=O)/C(=C/c2ccc([N+](=O)[O-])cc2)NC(=O)c2ccccc2)cc1	-3.11	–
CC(C)C[C@H]1CN([C@@H](Cc2ccccc2)CN2CCC[C@@H]2CN2C(=O)C(=O)NC[C@@H]2Cc2ccc(O)cc2)C(=O)C(=O)N1CCc1ccccc1	13.8	–
Cc1ccc(NS(=O)(=O)c2cc3c(cc2Br)NC(=O)CO3)cc1C	-18.7	–
O=C(COc1ccc(Br)cc1F)NC1CCN(Cc2ccccc2)CC1	-5.46	–
CCC(C)NC(=O)Cn1nc(C(F)(F)F)c2c1CCC2 (stereo unspecified)	4.8	–
Cc1cc(OCC(=O)Nc2nccs2)c2c(C)c(C)c(=O)oc2c1	-5.19	–
O=C(NCc1ccccc1Cl)c1csc([C@@H]2O[C@H](CO)[C@@H](O)[C@H]2O)n1	12.3	–
CC1=NN(C(=O)Cc2ccc(C)cc2)C(O)(c2cccnc2)C1 (stereo unspecified)	0.391	–
Cc1cccc(N2CCN(S(=O)(=O)c3ccc4[nH]c5c(c4c3)CCCCC5)CC2)c1C	-22.5	–
CCN(CC)c1ccc(NC(=O)c2ccc(Cl)nc2)cc1	–	4.61 µM (active)

Structure (SMILES)	activity change, negative = cytotoxicity [%]	Potency
Cc1cc([N+](=O)[O-])ccc1NC(=O)C1CCCO1 (stereo unspecified)	-0.842	–
CCCCCCCCN1C(=O)[C@H](CC(=O)NCc2cccc3ccccc23)C[C@@]2(C(=O)OC)CCCCC=C12	-23.6	–
COc1cc2c(cc1OC)C(C(=O)NCc1ccco1)C1c3ccccc3CCN1C2=O (stereo unspecified)	–	14.6 µM (active)
CO[C@@H]1CN(C)C(=O)c2cc(NC(=O)C3CC3)ccc2OC[C@H](C)N(C(=O)CN2CCOCC2)C[C@@H]1C	1.93	–
Cc1cc(C)nc(NS(=O)(=O)c2ccc(NC(=O)c3cc(=O)c4ccc(C)c(C)c4o3)cc2)n1	10.1	–
Cc1c(C(=O)Nc2ccccn2)oc2ccc(Br)cc12	–	11.6 µM (active)
Nc1[nH]c(C(=O)c2ccccc2)c(-c2ccncc2)c1C(=O)NCc1cccc2ccccc12	-26.5	–
COc1ccccc1N(CC(=O)Nc1ccccc1C(=O)N1CCCC1)S(C)(=O)=O	-2.86	–
C=CCN(CC=C)S(=O)(=O)c1ccc(C(=O)Nc2nc3c(s2)CCc2ccccc2-3)cc1	-28.4	–
CCn1c(COc2c(C)cccc2C)nnc1SCc1nc2ccccc2c(=O)[nH]1	-6.81	–
CNC(=O)C[C@H]1C(=O)N(Cc2ccccc2)C[C@@H]1CSC	1.19	–
Cc1ccc(-c2nnc3ccc(SCC(N)=O)nn23)cc1	-16.7	–
CC(C)(C)c1ccc(C(=O)C[n+]2cccc3cc(Cl)ccc32)cc1	14.4	–
O=C(Nc1ccc(Br)cn1)c1ccc([N+](=O)[O-])o1	-28.8	–
C/C=C/c1ccc(OCC(=O)OCC(=O)Nc2c(C)nn(-c3ccccc3)c2C)c(OC)c1	4.6	–
CC(Nc1nc(C(F)(F)F)nc2ccccc12)c1cccs1 (stereo unspecified)	-18.5	–
Cc1nn(-c2ccccc2)c(C)c1/C=N/NC(=O)CSc1nc2ccccc2c(=O)n1-c1ccccc1	-1.83	–
CC(=O)Nc1ccc(SCC(=O)Nc2ccccc2Oc2ccccc2)cc1	–	4.61 µM (active)
O=c1c(NCc2cccs2)nccn1-c1ccccc1	9.24	–
CCOC(=O)C1(CCOC)CCN(Cc2ccc(C(=O)OC)cc2)CC1	3.28	–
CCN(CC)CCn1c(N)c(S(=O)(=O)c2ccccc2)c2nc3ccccc3nc21	-23.5	–
CC(C)CCNC(=O)C(C)N(C(=O)Cn1nnc(-c2ccc(F)cc2)n1)C1CCCC1 (stereo unspecified)	0.71	–
Cc1ccc(S(=O)(=O)N(CCc2ccccc2)c2ccc3c(c2)C2CC3CCN2C(=O)OCc2ccccc2)cc1 (stereo unspecified)	-9.87	–
O=C(COC(=O)c1cccc(Cl)c1Cl)NC1CCCCCC1	12.9	–

Structure (SMILES)	activity change, negative = cytotoxicity [%]	Potency
COC(=O)CCCCC1=CCC2C(=O)C=C(O)C2C1 (stereo unspecified)	3.11	–
CC/C(C)=N/Nc1nc2sc3c(c2c(=O)[nH]1)CC(C)(C)OC3	0	–
CC1(C)Cc2cccc(OCC(=O)N3CCN(c4ccc([N+](=O)[O-])cc4)CC3)c2O1	–	2.59 µM (active)
CN1OC[C@@H]2CN(S(=O)(=O)c3cccc(C(F)(F)F)c3)[C@H](c3ccc(-c4cc5ccccc5o4)cc3)C[C@@H]21	-10.5	–
C[C@H]1CN([C@@H](C)CO)C(=O)c2cc(C3=CCCCC3)cnc2O[C@@H]1CN(C)C(=O)Cc1ccccc1	-4.55	–
CS(=O)(=O)c1ccc2nc(NC(=O)c3ccc(Cl)nc3)sc2c1	0.805	–
COc1ccc(-n2nnnc2SCC(=O)c2ccc(OC)c(OC)c2)cc1	–	18.4 µM (active)
Cn1nc(N)c2ncc(C(Cl)(Cl)Cl)nc21	16.9	–
CCOc1ccc(S(=O)(=O)NCCC(=O)NNC(=O)c2ccc(F)cc2)cc1	19.8	–
Cc1ccc(NC(=O)N2CCC(C(=O)NCc3ccc(F)cc3)CC2)cc1	–	18.4 µM (active)
O=C(CCN1CCCCC1)Nc1ccc(F)c(F)c1	-4.41	–
O=C1CCc2cc(S(=O)(=O)Nc3cccc(Oc4ccccc4)c3)ccc2N1	0	–
CCOc1ccc(NC(=O)c2cc3c(=O)n(Cc4cccs4)ccc3nc2C)cc1	-7.46	–
CCCn1nc(NC(=O)C(C)C)c2cc3cc(OC)ccc3nc21	2	–
O=C(CSc1ccccc1)Nc1cccc(S(=O)(=O)N2CCOCC2)c1	2.32	–
Cc1cccc(COc2ccccc2/C=N/Nc2ccc([N+](=O)[O-])cc2)c1	–	16.4 µM (active)
Cc1nc(NC(=O)CN(C)S(=O)(=O)c2ccc(Cl)cc2)sc1C	–	14.6 µM (active)
COC(=O)C(C)Oc1ccc2c(c1)O/C(=C\c1cccc(Br)c1)C2=O (stereo unspecified)	12.6	–
CC(=O)C[C@@H]1OC[C@H](CO)N1S(=O)(=O)c1ccc(C)cc1	-0.307	–
Cc1nc2c(-c3ccccc3)c(C)nn2c(C)c1CCC(=O)NCCc1ccccc1	-0.983	–
NCCCCC(C(=O)O)N(C(=O)OCc1ccccc1)C(=O)OCc1ccccc1 (stereo unspecified)	-3.19	–
O=C(/C=C/[C@H]1O[C@@H](n2ccc(=O)[nH]c2=O)[C@H](O)[C@@H]1O)NCc1ccccn1	-12.4	–
Cc1ccccc1NC(=O)c1ccc(COc2ccc3c(C)cc(=O)oc3c2)cc1	-1.61	–
CCOC(=O)C1=CCC2C(=O)N(Cc3ccccc3)C(=O)C12 (stereo unspecified)	11.2	–
